PubChem BioAssay (NCATS)
Values joined by “and” are separate entries in the source; they are usually repeats but may differ in a detail not shown here. Equal values may be shown once. Results filed as inconclusive are left out. Some compounds were tested as several samples or in several runs, with calls that do not always agree. Active and inactive are the calls of the source. Calls come from the whole dose curve; as a rule, active = well fitted curve in the direction sought with a large enough effect; inconclusive = small, poorly fitted or top-dose-only effect, or another doubt; inactive = no such curve, though single readings can be large; an effect the other way counts as inactive or inconclusive.

Columns and labels:
[1] = Quantitative highthroughput screen to assess conditional lethalithy of NOMO1 cells grown in RPMI1640 with untreated serum (RPMI+s) (AID 1963876); note: nearly all actives have a fitted effect of over 35% in size; note: potency is the fitted concentration of half-maximal effect;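 for viability: 100% = DMSO wells and 0% = empty wells without cells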
Method in brief: (§1)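 Each medium arm—HPLM with 10% dialyzed FBS, or RPMI1640 with 5 mM glucose and 10% untreated or dialyzed FBS—was screened against an 11-point, 3-fold compound titration for 48 h at 37 °C, with CellTiter-Glo luminescence as endpoint.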

[2] = Quantitative highthroughput screen to assess conditional lethalithy of NOMO1 cells grown in RPMI1640 with dialyzed fetal bovine serum (RPMI+ds) (AID 1963877); note: nearly all actives have a fitted effect of over 30% in size; note: potency is the fitted concentration of half-maximal effect;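 for viability: series mostly up to about 46 µM; 100% = DMSO control wells and 0% = empty wells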
Method in brief: as §1

[3] = Quantitative highthroughput screen to assess conditional lethalithy of NOMO1 cells grown in Human Plasma-Like Medium with dialyzed fetal bovine serum (HPLM+ds) (AID 1963878); note: nearly all actives have a fitted effect of over 35% in size; note: potency is the fitted concentration of half-maximal effect;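 for viability: 100% = DMSO wells and 0% = empty wells on each plate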
Method in brief: as §1

[4] = Quantitative highthroughput screen to assess conditional lethalithy of P12 Ichikawa cells grown in Human Plasma-Like Medium with dialyzed fetal bovine serum (HPLM+ds) (AID 1963879); details: Potency: viability; note: nearly all actives have a fitted effect of over 35% in size; note: potency is the fitted concentration of half-maximal effect; for viability: series mostly up to about 46 µM
Method in brief: as §1

[5] = Quantitative highthroughput screen to assess conditional lethalithy of P12 Ichikawa cells grown in RPMI1640 with dialyzed fetal bovine serum (RPMI+ds) (AID 1963880); details: Potency: P12-Ichikawa viability; note: nearly all actives have a fitted effect of over 35% in size; note: potency is the fitted concentration of half-maximal effect;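 for viability: 100% = DMSO wells and 0% = empty wells on each plate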
Method in brief: as §1

[6] = Quantitative highthroughput screen to assess conditional lethalithy of SEM cells grown in Human Plasma-Like Medium with dialyzed fetal bovine serum (HPLM+ds) (AID 1963882); note: nearly all actives have a fitted effect of over 35% in size; note: potency is the fitted concentration of half-maximal effect; for viability: series mostly up to about 46 µM
Method in brief: as §1

[7] = Cellular viability qHTS for adrenocortical cancer (ACC) cell line SW-13 (AID 1963989); details: SW-13 ACC cells viability, CellTiter-Glo, 48 h; activity (max response): stronger effect = lower value;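 note: cells grown in serum-free medium with ITS supplement; % is set by controls: 0 for no effect and ±100 for the full control effect; nearly all actives have a fitted effect of over 65% in size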
Method in brief: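 Viability was read as CellTiter-Glo luminescence after 48 h compound treatment (up to 46 uM final) of SW-13 cells grown serum-free; titration curves were fit with a four-parameter logistic model to give IC50 and efficacy.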

[8] = Cellular viability qHTS for adrenocortical cancer (ACC) cell line NCI-H295R (AID 1963990); note: nearly all actives have a fitted effect of over 60% in size; note: potency is the fitted concentration of half-maximal effect
Method in brief: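 CellTiter-Glo ATP luminescence, read 48 h after compound addition, measured viability of NCI-H295R adrenocortical cells grown serum-free with ITS. Final concentrations spanned up to 46 uM. Data normalized to DMSO and doxorubicin, fitted for IC50 and maximal response.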

[9] = Quantitative highthroughput screen to assess conditional lethalithy of P12 Ichikawa cells grown in RPMI1640 with untreated serum (RPMI+s) (AID 1963881); details: Potency: viability; note: nearly all actives have a fitted effect of over 35% in size; note: potency is the fitted concentration of half-maximal effect;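 for viability: series mostly up to about 46 µM; 100% = DMSO wells and 0% = empty wells without cells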
Method in brief: as §1

[10] = Quantitative highthroughput screen to assess conditional lethalithy of SEM cells grown in RPMI1640 with unreated serum (RPMI+s) (AID 1963883); note: nearly all actives have a fitted effect of over 35% in size; note: potency is the fitted concentration of half-maximal effect;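 for viability: 100% = DMSO wells and 0% = empty wells without cells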
Method in brief: as §1

[11] = Quantitative highthroughput screen to assess conditional lethalithy of SEM cells grown in RPMI1640 with dialyzed fetal bovine serum (RPMI+ds) (AID 1963884); note: nearly all actives have a fitted effect of over 35% in size; note: potency is the fitted concentration of half-maximal effect;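 for viability: series mostly up to about 46 µM; 100% = DMSO control wells and 0% = empty wells without cells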
Method in brief: as §1

N[C@@H](Cc1c[nH]c2ccc(O)cc12)C(=O)O
inactive: Potency [1] | Potency [2] | Potency [3] | Potency [4] | Potency [5] | Potency [6] | activity (max response) [7] 10.6% | Potency [8]

CC(=O)N[C@@H]1[C@H](O[C@@H]2c3ccc(c(Cl)c3)Oc3cc4cc(c3O[C@H]3O[C@H](CO)[C@@H](O)[C@H](O)[C@H]3NC(=O)CCCCCCCC(C)C)Oc3ccc(cc3Cl)C[C@H]3NC(=O)[C@H](N)c5ccc(O)c(c5)Oc5cc(O)cc(c5)[C@H](NC3=O)C(=O)N[C@H]4C(=O)N[C@H]3C(=O)N[C@@H]2C(=O)N[C@@H](C(=O)O)c2cc(O)cc(O[C@H]4O[C@H](CO)[C@@H](O)[C@H](O)[C@H]4O)c2-c2cc3ccc2O)O[C@H](CO)[C@@H](O)[C@@H]1O
inactive: Potency [1] | Potency [2] | Potency [3] | Potency [4] | Potency [9] | Potency [6] | Potency [10]

COc1cc([C@H]2Oc3cc([C@H]4Oc5cc(O)cc(O)c5C(=O)[C@H]4O)ccc3O[C@H]2CO)ccc1O
inactive: Potency [1] | Potency [2] | Potency [3] | Potency [4] | Potency [9] | Potency [10]

CCCCOCCOc1nc(-c2ccc(C(=O)O)c(F)c2)sc1C
inactive: Potency [1] | Potency [2] | Potency [3] | Potency [4] | Potency [9] | Potency [6] | Potency [10] | Potency [11] | activity (max response) [7] -9.17% | Potency [8]

CC(=O)OCC(=O)[C@@]1(O)CC[C@H]2[C@@H]3CCC4=CC(=O)C=C[C@]4(C)[C@@H]3[C@@H](O)C[C@@]21C
inactive: Potency [1] | Potency [2] | Potency [3] | Potency [4] | Potency [9] | Potency [10] | Potency [11]

O=C(c1ccc(F)c(F)c1Nc1ccc(I)cc1F)N1CC(O)([C@H]2CCCCN2)C1
inactive: Potency [6]
active: Potency [1] 0.743 µM | Potency [2] 0.743 µM | Potency [3] 0.526 µM | Potency [4] 8.33 µM | Potency [9] 8.33 µM

O=C(C[C@@H]1CC=CCCC(=O)O[C@H](c2ccccc2)CNC1=O)NCc1ccc(Cl)cc1
inactive: Potency [1] | Potency [2] | Potency [3] | Potency [4] | Potency [9] | Potency [6] | Potency [10] | Potency [11]

CN1CCC[C@H]1CCO[C@](C)(c1ccccc1)c1ccc(Cl)cc1
inactive: Potency [1] | Potency [2] | Potency [3] | Potency [4] | Potency [9] | Potency [6] | Potency [10] | Potency [11]

O=c1oc2cc(O)ccc2s1
inactive: Potency [1] | Potency [2] | Potency [3] | Potency [4] | Potency [5] | Potency [9] | Potency [8]

C[C@]12CCC(=O)C=C1[C@@H]1CC1[C@H]1[C@H]3[C@@H]4C[C@H]4[C@@]4(CCC(=O)O4)[C@@]3(C)CC[C@H]12 (some centres undefined)
inactive: Potency [1] | Potency [2] | Potency [3] | Potency [4] | Potency [9] | Potency [6] | Potency [10] | Potency [11]

Cc1ccc2c(c1)c1c(n2CCc2ccc(C)nc2)CCN(C)C1
inactive: Potency [1] | Potency [2] | Potency [3] | Potency [4] | Potency [5] | Potency [6] | Potency [10] | Potency [11]

C[C@]12CC[C@@H]3c4ccc(O)cc4CC[C@H]3[C@H]1C[C@@H](O)[C@H]2O
inactive: Potency [1] | Potency [2] | Potency [3] | Potency [4] | Potency [5] | Potency [6] | Potency [10] | Potency [11]

C=C1C(=CC=C2CCC[C@]3(C)[C@@H]([C@H](C)C=C[C@H](C)C(C)C)CC[C@@H]23)C[C@@H](O)C[C@@H]1O
active: Potency [1] 16.6 µM | Potency [2] 20.9 µM | Potency [3] 8.33 µM | Potency [4] 8.33 µM | Potency [5] 14.8 µM | Potency [9] 9.35 µM
inactive: activity (max response) [7] -0.683% | Potency [8]

Nc1ccc(S(=O)(=O)Nc2ccnn2-c2ccccc2)cc1
inactive: Potency [1] | Potency [2] | Potency [3] | Potency [4] | Potency [9] | Potency [6] | Potency [10] | Potency [11] | activity (max response) [7] 3.92% | Potency [8]

CC(C=CC=C(C)C=CC1=C(C)CCCC1(C)C)=CC=CC=C(C)C=CC=C(C)C=CC1=C(C)CCCC1(C)C
inactive: Potency [1] | Potency [2] | Potency [3] | Potency [5] | Potency [9] | Potency [6] | Potency [10] | Potency [11]

Cc1ccc2c(c1)C(=O)[C@]1(O)CCN(c3ccccc3)C1=N2
inactive: Potency [1] | Potency [2] | Potency [3] | Potency [5] | Potency [9] | Potency [6] | Potency [10] | Potency [11] | Potency [8]

CN1C(=O)C[C@H](C(=O)N[C@@H](Cc2cnc[nH]2)C(=O)N2CCC[C@@H]2C(N)=O)NC1=O
inactive: Potency [1] | Potency [2] | Potency [3] | Potency [5] | Potency [9] | Potency [8]

CC(=O)[C@]1(O)Cc2c(O)c3c(c(O)c2[C@@H](O[C@H]2C[C@H](N)[C@@H](O)[C@H](C)O2)C1)C(=O)c1ccccc1C3=O
active: Potency [1] 2.96 µM | Potency [2] 3.72 µM | Potency [3] 2.96 µM | Potency [5] 1.48 µM | Potency [9] 1.48 µM | Potency [10] 0.833 µM | Potency [11] 1.05 µM

CCN(CC)CCOc1ccc(Cc2ccccc2)cc1
active: Potency [1] 10.5 µM | Potency [3] 7.43 µM | Potency [10] 4.18 µM | Potency [11] 8.33 µM
18.4 µM (active) and inactive: Potency [8]
inactive: Potency [2] | Potency [9] | activity (max response) [7] -24%

C=CC1=C(C(=O)O)N2C(=O)[C@@H](NC(=O)C(=NO)c3csc(N)n3)[C@H]2SC1
inactive: Potency [1] | Potency [2] | Potency [3] | Potency [5] | Potency [9] | Potency [6] | Potency [10]

CCCc1nc(C)c2c(=O)[nH]c(-c3cc(S(=O)(=O)N4CCN(CC)CC4)ccc3OCC)nn12
active: Potency [1] 9.35 µM | Potency [2] 9.35 µM | Potency [3] 9.35 µM | Potency [5] 9.35 µM | Potency [9] 10.5 µM | Potency [6] 11.8 µM | Potency [10] 9.35 µM | Potency [11] 7.43 µM
inactive: activity (max response) [7] -1.6% and 3.7% | Potency [8]
